Assay outcomes from PubChem.
An excerpt weighted towards active compounds, which were near 2.4% of everything screened.
D2 ag-1: activates the human D2 dopamine receptor. HEK293 T-REx D2 cells, calcium flux agonist mode. AID 485358. 340,000 tested, 0.53% active. activation, % at 2 µM. P14416;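 active = activation over 3 SD above normal in the single-dose calcium agonist read, cut at about 30% in these data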
Target sequence (P14416 whole entry, looked up): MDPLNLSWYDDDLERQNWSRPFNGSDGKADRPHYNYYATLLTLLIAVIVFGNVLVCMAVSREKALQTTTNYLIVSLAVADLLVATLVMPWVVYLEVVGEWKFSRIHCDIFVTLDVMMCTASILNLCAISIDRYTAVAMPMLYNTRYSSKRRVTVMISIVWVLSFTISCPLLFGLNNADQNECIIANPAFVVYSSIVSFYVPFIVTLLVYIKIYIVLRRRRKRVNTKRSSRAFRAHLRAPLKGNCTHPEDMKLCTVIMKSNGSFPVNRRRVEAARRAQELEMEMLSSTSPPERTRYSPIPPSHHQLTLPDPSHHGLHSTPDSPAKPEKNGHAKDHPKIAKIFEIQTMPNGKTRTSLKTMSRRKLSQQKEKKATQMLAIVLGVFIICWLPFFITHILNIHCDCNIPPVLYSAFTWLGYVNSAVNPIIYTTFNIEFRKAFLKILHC
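Agonism is scored from calcium flux in a force-coupled, inducible HEK293 cell line expressing D2, read kinetically for 180 s after compound addition against dopamine controls.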
D2 ag-2: agonists of human D2 dopamine receptor (beta-arrestin). 360,000 tested, 0.084% active. activation, % (test concentration not listed). P14416. DiscoveRx PathHunter D2 beta-arrestin, luminescence, 90 min; 100% = 57 uM dopamine signal; in the data active = activation above about 40%; inconclusive = between about 15% and that limit
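Agonist mode: compounds alone added to overnight-plated D2 PathHunter cells for 90 min at 37 C, with 57 uM final dopamine (EC100) defining full response. Beta-arrestin recruitment detected by chemiluminescent reagent, read after 1 h at ambient temperature.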
D2 PAM-1: positive allosteric modulators of human D2 dopamine receptor; potentiation, % (test concentration not listed); 360,000 tested, 0.23% active; DiscoveRx D2 beta-arrestin cells, luminescence, 90 min; 100% = 57 uM dopamine signal; P14416; in the data active = potentiation above about 50%; inconclusive = mostly about 30% to 49%
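PathHunter beta-arrestin assay in DiscoveRx D2 cells. Compounds were added with an EC20 of dopamine (50 nM final) for 90 min at 37 deg C. Luminescence was read 1 h after detection reagent, with 57 uM dopamine as the EC100 control.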
D2 antagonist: antagonizes the human D2 dopamine receptor. P14416. inhibition, % at 10 µM. AID 485344. 340,000 tested, 2% active. HEK293 TREx D2 cells, calcium flux, dopamine EC80; in the data active = inhibition above about 30%; inactive = below that, where a call was filed
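Inhibition of EC80 dopamine-driven calcium flux, recorded kinetically, defines activity here; cells are a tetracycline-induced HEK293 T-REx line expressing force-coupled D2.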
D2 PAM-2: positively modulates the human D2 dopamine receptor allosterically; AID 485347; 340,000 tested, 0.34% active; HEK293 T-REx D2, calcium flux, EC20 dopamine potentiation; P14416; potentiation, % at 10 µM;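 active = potentiation over 3 SD above the plate norm, cut at about 30% in these data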
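Using a no-wash calcium dye in inducible, force-coupled HEK293 Trex cells expressing D2, we tracked fluorescence each second for 180 s after compound, then for 180 s after EC20 dopamine to detect augmented signalling.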
Numbers stand for hits; 0 = inactive; ? = inconclusive; - = no result shown.

SMILES | D2 ag-1 | D2 ag-2 | D2 PAM-1 | D2 antagonist | D2 PAM-2
COc1cc(=O)[nH]c(SCc2c(F)c(F)c(F)c(F)c2F)n1 | 0 | 0 | 0 | 0 | 95.2
CC(=O)C1=C(C)OC(N)=C(C#N)C1c1cc2cc(C)c(C)cc2nc1Cl (configuration not stated) | 0 | 0 | 0 | 31 | 0
Cc1cc(C)c(OCCCCNCc2ccccc2)c(Cl)c1 | 0 | 0 | 0 | 49.0 | 0
CC(C)N(C)C1CCN(S(=O)(=O)c2ccc3[nH]c(=O)ccc3c2)CC1 | - | - | - | - | 0
O=C1CSC(=Nc2cccc([N+](=O)[O-])c2)N1 | 0 | 0 | 0 | 43 | 0
O=C(OCC(=O)N1CCCc2ccccc21)c1ccc(C(F)(F)F)cc1 | 0 | 0 | 0 | 0 | 0
Cc1ccc(NC(=O)Nc2nnc(SCC(=O)N3CCC(C)CC3)s2)cc1 | 0 | - | - | - | 0
COc1ccc(C(CNC(=O)c2ccc(C)c(S(=O)(=O)Nc3ccccc3OC)c2)N2CCCC2)cc1 (configuration not stated) | 0 | 0 | 0 | 49 | 0
O=C(N/N=C\c1cn[nH]c1-c1ccccc1)c1ccc([N+](=O)[O-])cc1 | 0 | 0 | 0 | 57.8 | 0
Cc1ccc(S(=O)(=O)Nc2c(C)nc3nc(C)[nH]n3c2=O)c(C)c1 | 0 | 0 | 0 | 35.5 | 0
O=C(COc1ccccc1)N1CCN(c2ccccc2)CC1 | 0 | 0 | 0 | 30.1 | 0
COc1ccc(C(CNC(=O)c2oc3ccc(C)cc3c2C)N2CCOCC2)cc1 (configuration not stated) | 0 | - | - | - | 0
CCn1c2ccccc2c2cc(CNCc3ccc(OC)cc3OC)ccc21 | 0 | 0 | 0 | 35 | 0
COc1ccc(/C=C/C(=O)Nc2cccc(F)c2)cc1S(=O)(=O)N1CCOCC1 | 0 | 0 | 0 | 56 | 0
CCOC(=O)C1CCCN(C(=O)c2cc(-c3ccc(F)cc3)nc3ccccc23)C1 (configuration not stated) | 0 | 0 | 0 | 47 | 0
CCCCN1C(=O)c2ccc(C(=O)Nc3ccccc3N3CCOCC3)cc2C1=O | 0 | 0 | 0 | 44 | 0
COc1ccccc1CNC(=O)c1cc2ccc3ccc(C)[nH]c3c2n1 | 0 | - | - | - | 0
CC(=O)Nc1ccc(Oc2sc(C(=O)c3ccccc3)c(N)c2C#N)cc1 | 0 | 0 | 0 | 31 | 0
COc1ccc(C)c(NC(=O)NCCc2cnc[nH]2)c1 | 0 | 0 | 0 | 37.7 | 0
FC(F)(F)c1ccccc1CN1CCN(C2CCCCCC2)CC1 | 0 | 0 | 0 | 44 | 0
CCc1ccc2c(c1)c(=O)c(C(=O)c1ccccc1)cn2CC(=O)Nc1ccc(C)c(Cl)c1 | 0 | - | - | - | 0
CC(=O)N1CCCc2cc(S(=O)(=O)NC(C(=O)NCc3ccc(C)cc3)C(C)C)ccc21 (configuration not stated) | 0 | 0 | 0 | 0 | 46
CN(CCOCCOc1ccc(Cl)cc1Br)Cc1ccccc1 | 0 | 0 | 0 | 39.9 | 0
Cc1onc(-c2ccccc2)c1C(=O)NNC(=O)c1ccccc1 | 0 | 0 | 0 | 0 | 0
COCCN1C(=O)/C(=C/c2ccc(N3CCCC3)cc2)SC1=S | 41 | 0 | 0 | 0 | 0
SMILES | D2 ag-1 | D2 ag-2 | D2 PAM-1 | D2 antagonist | D2 PAM-2
COC(=O)C1CCN(C(c2ccccc2Cl)c2sc3nc(-c4ccco4)nn3c2O)CC1 (configuration not stated) | 0 | - | - | - | 0
CC(=O)c1cccc(NS(=O)(=O)c2ccc(N/C=C/C(=O)c3ccc(F)cc3)cc2)c1 | - | 0 | 0 | - | -
CCC(C)NCCCOc1cc(Cl)ccc1Cl (configuration not stated) | 0 | 0 | 0 | 80.0 | 0
Cc1ccc(-c2noc(CCC(=O)NCCCN3CCN(c4cccc(Cl)c4)CC3)n2)cc1 | 0 | 0 | 0 | 0 | 0
Cc1sc2nc(CSc3ccccc3)nc(NCCN(C)C)c2c1C | 0 | 0 | 0 | 0 | 0
CNS(=O)(=O)c1ccc(N=Cc2c(C)[nH]n(-c3ccc(C)cc3C)c2=O)cc1 | 0 | 0 | 0 | 42 | 0
Cc1cc(C(=O)Nc2ccc(N3CCOCC3)cc2)c2ccccc2n1 | 0 | 0 | 0 | 0 | 0
Cc1ccc(-c2c3c(nc4sc(C(N)=O)c(N)c24)CCCC3)o1 | 30.8 | 0 | 0 | 0 | 0
COc1ccc(S(=O)(=O)N(Cc2nc(-c3ccc(C)cc3)no2)C2CCCCC2)cc1 | 0 | - | - | - | 0
COc1ccc(N/C(N)=N/c2nc(C)cc(C)n2)cc1 | - | 0 | 0 | - | -
CCOC(=O)c1c(C)[nH]c(C)c1C(=O)COC(=O)c1ccc(S(=O)(=O)C(F)F)cc1 | 0 | 0 | 0 | 38.6 | 0
CCOc1ccc(CNC(=O)C2Cc3cc(S(=O)(=O)N4CCCCCC4)ccc3N2C(C)=O)cc1 (configuration not stated) | 0 | - | - | - | 0
Clc1cccc2c1CCN(Cc1nc(-c3cnccn3)no1)C2 | 0 | 0 | 0 | 40 | 0
O=C(CSc1nccn1Cc1ccc(F)cc1)Nc1ccc2c(c1)OCCO2 | 0 | - | - | - | 0
COc1cccc(OC)c1OCCN1CCCC1 | 0 | 0 | 0 | 0 | 0
O=C(O)C(Cc1ccccc1)N1C(=O)c2ccccc2C1=O (configuration not stated) | 0 | 0 | 0 | 0 | 0
COc1ccc(NC(=O)CSc2nc3c(cc2C#N)CN(C)CC3)cc1 | 0 | 0 | 0 | 0 | 0
C=CCc1cc(OC)ccc1OCCOCCN1CCc2ccccc2C1 | 0 | 0 | 0 | 84.1 | 0
CC(NC(=O)c1ccco1)C(=O)NC(C)c1cc(F)c(Cl)cc1Cl (configuration not stated) | 0 | 0 | 0 | 0 | 30
Cc1cccc(Nc2nc(N)c([N+](=O)[O-])c(N3CCN(C)CC3)n2)c1 | 0 | 0 | 0 | 55 | 0
COc1ccc2c(CNCCc3ccc(SC)cc3)c(C(=O)O)n(Cc3ccc(F)cc3)c2c1 | 0 | - | - | - | 0
Cc1ccc(C(=O)Nc2cccc(C(F)(F)F)c2)cc1NC(=O)c1c[nH]c2cc(C(F)(F)F)ccc2c1=O | - | 0 | 0 | - | -
COc1ccc(O)c(CNn2c(-c3ccc(Br)cc3)nc3ccccc3c2=O)c1 | 0 | 0 | 0 | 50 | 0
Cc1ccc(/C=N/NC(=O)c2nn(C)cc2Cl)cc1 | 0 | 0 | 0 | 0 | 0
CCOC(=O)c1cc2c(c(CSc3nc4ccccc4c(=O)n3Cc3ccco3)c1)OCOC2 | 0 | 0 | 0 | 31 | 0
SMILES | D2 ag-1 | D2 ag-2 | D2 PAM-1 | D2 antagonist | D2 PAM-2
CCOc1ccc(NC(=O)Cn2c(CCC(=O)O)ccc2-c2ccc(Cl)cc2)cc1 | 0 | - | - | - | 0
CC1CCN(CCNC(=S)Nc2ccc(Cl)cc2)CC1 | 0 | 0 | 0 | 31 | 0
Cn1cc(CN2CCC(O)CC2)c(-c2ccc(Oc3ccccc3)cc2)n1 | 0 | 0 | 0 | 0 | 0
Cc1cccn2c(=O)nc(SCC(=O)N3CCCCC3)nc12 | 0 | 0 | 0 | 0 | 0
O=C1CCSc2ccc(Cl)cc2N1Cc1cccc(Cl)c1 | 0 | 0 | 0 | 33 | 0
CCc1cccc(N=c2c([N+](=O)[O-])nn(-c3ccc4c(c3)OCCO4)n2O)c1 | 0 | ? | ? | 0 | 0
CCCc1cc(=O)[nH]c(SCC(=O)N2c3ccccc3CC2C)n1 (configuration not stated) | - | 0 | 0 | - | -
NC(N)=NC(N)=Nc1cccc2ccccc12 | 0 | 0 | 0 | 0 | 0
